Test results: PMC10726135, “HNF4α isoforms regulate the circadian balance between carbohydrate and lipid metabolism in the liver”
In all, about 18,000 sequences were measured (“log2 normalized intensity”: median about 0.39, highest 2% from about 6.6 on). What follows is part of a selection rich in the highest values, with near analogues and random picks from the rest.

Target: T1, HNF4alpha2 (COS-7 nuclear extract) (Homo sapiens, UniProt P41235 1-474)
T1 sequence: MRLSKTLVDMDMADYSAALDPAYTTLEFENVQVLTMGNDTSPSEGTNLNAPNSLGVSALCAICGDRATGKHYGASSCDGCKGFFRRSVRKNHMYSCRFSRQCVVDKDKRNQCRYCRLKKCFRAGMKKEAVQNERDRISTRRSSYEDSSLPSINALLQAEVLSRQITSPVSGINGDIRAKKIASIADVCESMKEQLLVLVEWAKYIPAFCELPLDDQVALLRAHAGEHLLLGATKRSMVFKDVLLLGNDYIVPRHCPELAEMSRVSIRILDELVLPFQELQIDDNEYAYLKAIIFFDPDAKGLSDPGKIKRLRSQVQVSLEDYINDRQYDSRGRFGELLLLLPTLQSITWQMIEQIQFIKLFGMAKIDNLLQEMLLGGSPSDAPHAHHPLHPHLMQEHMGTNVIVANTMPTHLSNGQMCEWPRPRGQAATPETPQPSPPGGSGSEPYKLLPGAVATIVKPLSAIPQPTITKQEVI
Experiment: protein-binding microarray; COS-7 nuclear extract on double-stranded Agilent 4x180k PBM; binding buffer, salt, pH and temperature not given in the material; high values mean tight binding
Details: chain copies: 2; label: 3' end of strand 1 on the slide; dsDNA, one strand shown
Outline: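 A custom Agilent SurePrint G3 4x180k array, spotted in quadruplicate with ~44,000 test sequences as ~60-nt oligonucleotides made double-stranded, was incubated with nuclear extracts. The extracts came from COS-7 cells transiently transfected by CaPO4 with a human HNF4α isoform expression vector. Bound HNF4α was imaged on an Agilent G2565CA scanner at 2-µm resolution, and the binding signal was taken as Agilent software's background-corrected, normalized gProcessedSignal.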

Going from “AATGGTGGGATAGGAGACATGAAGGACATAGCCTAGGGAGATTAGAGTATCGGTCGA” to “TCCTCTTATCTTCAGGTTTGCTAATATCTGGCCTAGGGAGATTAGAGTATCGGTCGA”, the binding signal rises from -0.721 log2 normalized intensity to 1.35 log2 normalized intensity.

Going from “CTAGGAGAGTCCGGGGCAAACAAGGGCAACGCCTAGGGAGATTAGAGTATCGGTCGA” to “TGAGATAGGTACTATTATTAGAGTCCCTTTGCCTAGGGAGATTAGAGTATCGGTCGA”, the binding signal rises from -0.823 log2 normalized intensity to 1.01 log2 normalized intensity.

First: TTTCCCCGTCCCAAGCTGAGGTCTGGTGTCGCCTAGGGAGATTAGAGTATCGGTCGA
Second: CTGAGATAGTCATTCTTCTACAGTGTTTACGCCTAGGGAGATTAGAGTATCGGTCGA
The binding signal of the first is higher: 2.59 log2 normalized intensity for the first, 0.901 log2 normalized intensity for the second.

Going from “AGCACACCTTTTTTTCATGCAAATTTCCGTGCCTAGGGAGATTAGAGTATCGGTCGA” to “AAGAAATAAAAACAGCTGGGTTCCAAAAGGGCCTAGGGAGATTAGAGTATCGGTCGA”, the binding signal rises from 0.118 log2 normalized intensity to 0.155 log2 normalized intensity.

First: GTCAAACTTTGGACCCACTGCAGGATTGGAGCCTAGGGAGATTAGAGTATCGGTCGA
Second: CCCTCCTTAAGACCTAGATGGAATGTTGTGGCCTAGGGAGATTAGAGTATCGGTCGA
The binding signal of the first is higher: 3.52 log2 normalized intensity for the first, 1.29 log2 normalized intensity for the second.

First: TGTCACACTGGCCTTTGCCCTCGCTGGCGGGCCTAGGGAGATTAGAGTATCGGTCGA
Second: AGCCTCTATGTCAGGCCATTTCACCTTTGCGCCTAGGGAGATTAGAGTATCGGTCGA
The binding signal of the first is higher: 4.25 log2 normalized intensity for the first, 3.72 log2 normalized intensity for the second.

Going from “TCAGGCCATTTCACCTTTGCCCTGTCAGTCGCCTAGGGAGATTAGAGTATCGGTCGA” to “CACAAAAAGGCTGTCACACTTGCCCTTTGCGCCTAGGGAGATTAGAGTATCGGTCGA”, the binding signal falls from 5.88 log2 normalized intensity to 4.82 log2 normalized intensity.

First: CTATGTCAGGCCATTTCACCTTTGCCCTGTGCCTAGGGAGATTAGAGTATCGGTCGA
Second: AAGGCTGTCACACTGGCCTTTGCCCTCGCTGCCTAGGGAGATTAGAGTATCGGTCGA
The binding signal of the first is higher: 6.82 log2 normalized intensity for the first, 4.98 log2 normalized intensity for the second.

Compared with “ACACTTGCCCTTTGCCCTCACTGGTAGAAGGCCTAGGGAGATTAGAGTATCGGTCGA”, “CTGTCACACTTGCCCTTTGCCCTCACTGGTGCCTAGGGAGATTAGAGTATCGGTCGA” is higher in binding signal: 5.09 log2 normalized intensity for the first, 7.1 log2 normalized intensity for the second.

Going from “AAAGGCTGTCACACTTGCCCTTTGCCCTCAGCCTAGGGAGATTAGAGTATCGGTCGA” to “GAGGAGAGAGTAAATAATTGATGAAACAGGGCCTAGGGAGATTAGAGTATCGGTCGA”, the binding signal falls from 8.34 log2 normalized intensity to -0.991 log2 normalized intensity.

Compared with “AGTACCTCTCAAAAATCTCACTCACCCTAAGCCTAGGGAGATTAGAGTATCGGTCGA”, “CATGAAGGTCTCCTTGACTTCAAAGGCATTGCCTAGGGAGATTAGAGTATCGGTCGA” is higher in binding signal: -0.279 log2 normalized intensity for the first, 0.693 log2 normalized intensity for the second.

First: AGCCCTTATATCCACATGGGTCCAAAGTTCGCCTAGGGAGATTAGAGTATCGGTCGA
Second: GACCAGTCTGCCTGACTCCAGAGTCCAAACGCCTAGGGAGATTAGAGTATCGGTCGA
The binding signal of the first is higher: 8.54 log2 normalized intensity for the first, 2.77 log2 normalized intensity for the second.

First: CAGGGAGCCCTTATATCCACATGGGTCCAAGCCTAGGGAGATTAGAGTATCGGTCGA
Second: TGCAAGTTACCTTGGGGTCAAAGTACATCCGCCTAGGGAGATTAGAGTATCGGTCGA
The binding signal of the first is lower: 2.29 log2 normalized intensity for the first, 8.65 log2 normalized intensity for the second.

Compared with “TGTCTCCCTCTGCAGCAAAGTCCAGGCATAGCCTAGGGAGATTAGAGTATCGGTCGA”, “CTATCTGCCTGCAGGAGAGAGCAAAGTCCAGCCTAGGGAGATTAGAGTATCGGTCGA” is higher in binding signal: 1.13 log2 normalized intensity for the first, 7.16 log2 normalized intensity for the second.

First: AGTCTTGAGTCCCAAAGTCCAAAGGCAGTCGCCTAGGGAGATTAGAGTATCGGTCGA
Second: CTTGGGGTCAAAGTACATCCCCTAAAACATGCCTAGGGAGATTAGAGTATCGGTCGA
The binding signal of the first is lower: 2.83 log2 normalized intensity for the first, 5.71 log2 normalized intensity for the second.

Compared with “ATTCCTAAGTTCCAAAGGCCATCCACATTCGCCTAGGGAGATTAGAGTATCGGTCGA”, “CAACTCCAAAGTCCAAAGTCCAGTCTTATCGCCTAGGGAGATTAGAGTATCGGTCGA” is higher in binding signal: 1.84 log2 normalized intensity for the first, 8.27 log2 normalized intensity for the second.

First: GTTACCTTGGGGTCAAAGTACATCCCCTAAGCCTAGGGAGATTAGAGTATCGGTCGA
Second: TGCCTGCAGGAGAGAGCAAAGTCCACGCATGCCTAGGGAGATTAGAGTATCGGTCGA
The binding signal of the first is higher: 6.4 log2 normalized intensity for the first, 6.29 log2 normalized intensity for the second.

First: GAGTCTTAGGGAGGGGCCAGGACAAAGGTCGCCTAGGGAGATTAGAGTATCGGTCGA
Second: CCACTCTCATGGTCAATATTTTCTTTGTGCGCCTAGGGAGATTAGAGTATCGGTCGA
The binding signal of the first is higher: 5.72 log2 normalized intensity for the first, 1.63 log2 normalized intensity for the second.

Compared with “GTCTGATCTTCCTGAGGAGAGCAAAGATCAGCCTAGGGAGATTAGAGTATCGGTCGA”, “GACTCCAGTGATCTTATCGCCTAGTACTCCGCCTAGGGAGATTAGAGTATCGGTCGA” is lower in binding signal: 2.54 log2 normalized intensity for the first, -0.841 log2 normalized intensity for the second.

Going from “CCTCGCCTATGGTATGTATGGAATGTCACTGCCTAGGGAGATTAGAGTATCGGTCGA” to “GCCAGGACAAAGGTCCTGTGGCCTGGGGAGGCCTAGGGAGATTAGAGTATCGGTCGA”, the binding signal falls from 1.63 log2 normalized intensity to 0.557 log2 normalized intensity.

First: CCTGGCCATTTCTCAGGTTGTGTTTGCAGTGCCTAGGGAGATTAGAGTATCGGTCGA
Second: CTATTGCAGTAACGGCAGGGTTGTGCAGGAGCCTAGGGAGATTAGAGTATCGGTCGA
The binding signal of the first is higher: 1.53 log2 normalized intensity for the first, 0.453 log2 normalized intensity for the second.
